Screening results: PubChem, National Center for Advancing Translational Sciences (NCATS)
Sampled rows, rich in hits. Any-hit rate of the full collection: about 19%.
DT40 TDP1 CPT = DT40-hTDP1 cell growth loss with CPT; chicken DT40 Tdp1-/-;hTDP1 cells + 20 nM CPT, ATP luminescence, 48 h; Potency, µM (series often up to 46.2 µM), without a hit: at the top dose activity change, negative = growth inhibition, hits mostly inhibitors; 12% of 420,000 active; also: potency is read from the fitted curve at half-maximal effect; % is scaled to controls: 0 for no effect and ±100 for the full control effect; nearly all actives have a fitted effect of over 55% in size
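Chicken DT40 Tdp1-/- cells complemented with human TDP1, 400 cells/well, exposed to compounds plus 20 nM camptothecin for at least 48 h at 37 C; viability read as ATP content by CellTiter-Glo luminescence.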
IL-1B inflam inh = inhibitors of inflammasome signaling (IL-1 beta secretion); THP-1 LPS/ATP IL-1B secretion, AlphaLISA, 16 h; active compounds read low; activity change, % at 57.5 µM; 4.7% of 360,000 active; in the data active = activity change below about -50%; inconclusive = mostly about -30% to -49%; also: % is scaled to controls: 0 for no effect and ±100 for the full control effect
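THP-1 cells pretreated 1 hr with compounds (up to 57.5 uM final), then stimulated with LPS (250 ng/mL final) plus ATP (1.25 mM final); secreted IL-1B measured by AlphaLISA after 16 hr, decreased signal indicating inhibition.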
HepG2 viability = HepG2 cytotoxicity, counter-screen for TGF-b inhibitors; HepG2 CAGA-GFP viability, ATP luminescence, 18 h; 0.76% of 410,000 active; Potency, µM (doses to about 46.1 µM), for the others: top-dose activity change, negative = cytotoxicity, usual class: cytotoxic; AID 588856; also: potency is read from the fitted curve at half-maximal effect
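CellTiter-Glo luminescence gave cytotoxicity after 18 hours at 37 degrees C. The cells were HepG2 CAGA-GFP in 1% FBS DMEM, stimulated with 500 pg/mL TGF-beta after compound addition. %Activity was normalised to no-cell wells (complete cell-killing) and DMSO (no toxicity), and curves were fitted and classified.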
TDP1 cell noCPT = qHTS for Inhibitors of human tyrosyl-DNA phosphodiesterase 1 (TDP1): qHTS in cells in absence of CPT | DT40 Tdp1-/- hTDP1 cells, no CPT, ATP luminescence, 48 h | Potency, µM (series often up to 46.2 µM), without a hit: at the top dose activity change, negative = growth inhibition, usual class: inhibitors | 15% of 420,000 active | AID 686978, 2013; also: potency is read from the fitted curve at half-maximal effect; % is scaled to controls: 0 for no effect and ±100 for the full control effect; nearly all actives have a fitted effect of over 55% in size
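Cells were dispensed at 400 per well, compounds added by pin tool, plates incubated ≥48 hr at 37 °C, then CellTiter-Glo added for 30 min at room temperature before luminescence reading. Line: DT40 Tdp1-/- complemented with hTDP1; camptothecin omitted.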
TGFb SMAD3 inh = blocks TGF-b signaling. HepG2 CAGA-GFP TGF-b/SMAD3 reporter, GFP fluorescence, 18 h; TGF-beta stimulated, 500 pg/mL final. Potency, µM (series often up to 46.1 µM), for inactives: top-dose activity, negative = inhibition, most hits filed as inhibitors. 1.2% of 410,000 active. AID 588855; also: potency is read from the fitted curve at half-maximal effect; % is scaled to controls: 0 for no effect and ±100 for the full control effect; nearly all actives have a fitted effect of over 65% in size
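HEPG2 CAGA-GFP, 1000 cells/well; 2 h settle, 37 C; cpd via pin tool; TGF-b 500 pg/mL final; 18 h, 37 C; GFP imaging ex488/em500-530; %Activity normalised to -TGF-b and +DMSO controls; CRC fit, curve class.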
ASM inhibitor = inhibitors of human secretory acid sphingomyelinase; Potency, µM (series often up to 57.5 µM), for inactives: at the highest dose activity change, negative = inhibition, usual class: inhibitors; AID 504937; 0.006% of 340,000 active; placental ASM, HMU-PC fluorogenic substrate, 60 min; P17405; also: potency is read from the fitted curve at half-maximal effect
Target sequence (P17405 47-631 limits assumed): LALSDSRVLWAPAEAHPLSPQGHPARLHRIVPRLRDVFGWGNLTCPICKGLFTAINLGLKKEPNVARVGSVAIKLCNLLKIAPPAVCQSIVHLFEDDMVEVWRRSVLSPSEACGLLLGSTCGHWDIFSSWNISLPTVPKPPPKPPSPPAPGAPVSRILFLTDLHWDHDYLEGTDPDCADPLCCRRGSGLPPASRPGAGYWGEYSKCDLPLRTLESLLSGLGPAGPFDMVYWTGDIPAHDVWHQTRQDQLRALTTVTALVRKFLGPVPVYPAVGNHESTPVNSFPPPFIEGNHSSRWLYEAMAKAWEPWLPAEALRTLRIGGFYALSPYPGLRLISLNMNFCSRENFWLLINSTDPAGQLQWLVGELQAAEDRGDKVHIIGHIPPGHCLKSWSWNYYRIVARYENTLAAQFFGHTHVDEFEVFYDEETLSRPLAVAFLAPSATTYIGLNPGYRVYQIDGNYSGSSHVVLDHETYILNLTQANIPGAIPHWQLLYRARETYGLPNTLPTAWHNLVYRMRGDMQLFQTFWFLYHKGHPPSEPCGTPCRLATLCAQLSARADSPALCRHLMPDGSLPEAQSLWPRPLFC
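qHTS format. ASM enzyme prepared from human placenta hydrolyses the fluorogenic substrate HMU-PC0 (9 uM final) over 60 min at 37 °C after a 10 min compound preincubation.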
The depositor's hits bear a star; [ ] = another dose, or the depositor's remark. Unless noted, calls follow the shape of the dose curve; as a rule, active = well fitted curve in the direction sought with a large enough effect; inconclusive = small, poorly fitted or top-dose-only effect, or another doubt; inactive = no such curve, though single readings can be large; an effect the other way counts as inactive or inconclusive.

For O=S(=O)(c1ccc(Oc2ccc(F)c(Cl)c2)nc1)N1CCOCC1 the results were DT40 TDP1 CPT -9%, IL-1B inflam inh 9, HepG2 viability -1%, TDP1 cell noCPT -20%, TGFb SMAD3 inh 0% and ASM inhibitor 0%.
CC(C)(C)n1nnnc1C(c1ccccc1OC(F)(F)F)N1CCN(C/C=C/c2ccccc2)CC1 (stereo unspecified) was read as DT40 TDP1 CPT 21µM*, IL-1B inflam inh -3, HepG2 viability -13%, TDP1 cell noCPT 15µM* and TGFb SMAD3 inh inconclusive.
Screening CCOC(=O)C1C(c2ccc(O)c(OC)c2)NC(=O)NC1(O)C(F)(F)F (stereo unspecified) returned DT40 TDP1 CPT -1%, IL-1B inflam inh -3, HepG2 viability 4%, TDP1 cell noCPT 8%, TGFb SMAD3 inh -17% and ASM inhibitor 1%.
Screening CC#CC[N+](C)(C)CCCCCCCCCC returned DT40 TDP1 CPT 2.3µM*, IL-1B inflam inh -59*, HepG2 viability -2%, TDP1 cell noCPT 1.8µM*, TGFb SMAD3 inh -16% and ASM inhibitor -4%.
CCCOc1ccc(C2c3c(-c4ccccc4O)n[nH]c3C(=O)N2Cc2ccncc2)cc1OCC (stereo unspecified) was read as DT40 TDP1 CPT 23µM*, HepG2 viability 3%, TDP1 cell noCPT -24% and TGFb SMAD3 inh 16%.
For COc1ccccc1NS(=O)(=O)c1cc(C(=O)NCc2ccco2)ccc1C the results were DT40 TDP1 CPT -8%, IL-1B inflam inh -63*, HepG2 viability 4%, TDP1 cell noCPT -9%, TGFb SMAD3 inh -3% and ASM inhibitor 1%.
CCc1ccc(CNC(=O)C2CCN(S(=O)(=O)N3CC(C)CC(C)C3)CC2)cc1 (stereo unspecified) was read as DT40 TDP1 CPT -12%, IL-1B inflam inh 0, HepG2 viability -9%, TDP1 cell noCPT 9%, TGFb SMAD3 inh -6% and ASM inhibitor 2%.
For CCNC(=S)Nc1cccc(F)c1C the results were DT40 TDP1 CPT -1%, IL-1B inflam inh 5, HepG2 viability 10%, TDP1 cell noCPT -10%, TGFb SMAD3 inh 8% and ASM inhibitor 2%.
For CCc1c(O)c(-c2ccccc2)c(=O)n(-c2ccccn2)c1-c1ccccc1 the results were DT40 TDP1 CPT 0%, IL-1B inflam inh 39, HepG2 viability 4%, TDP1 cell noCPT 4%, TGFb SMAD3 inh 6% and ASM inhibitor 0%.
For COc1ccc(C2=CC(=O)CC(C)(C)C2)cc1OC the results were DT40 TDP1 CPT -7%, IL-1B inflam inh -19, HepG2 viability -21%, TDP1 cell noCPT -12%, TGFb SMAD3 inh -30% and ASM inhibitor 24%.
Screening CC(=O)NC(=S)Nc1ccc(NC(=S)NC(=O)/C=C/c2ccco2)cc1 returned DT40 TDP1 CPT -16%, IL-1B inflam inh 62, HepG2 viability 1%, TDP1 cell noCPT inconclusive, TGFb SMAD3 inh 16% and ASM inhibitor -2%.
Nc1nc(CN2CCN(c3ccccc3F)CC2)nc(Nc2ccccc2)n1 was read as DT40 TDP1 CPT 23µM*, IL-1B inflam inh -7, HepG2 viability -6%, TDP1 cell noCPT inconclusive, TGFb SMAD3 inh -9% and ASM inhibitor -3%.
Cc1cc(C)c(C)c(S(=O)(=O)N2CCC(C(=O)N3CC(C)CC(C)C3)CC2)c1C (stereo unspecified) was read as DT40 TDP1 CPT 18µM*, IL-1B inflam inh -75*, HepG2 viability -27%, TDP1 cell noCPT 26µM*, TGFb SMAD3 inh -4% and ASM inhibitor 4%.
Screening COc1ccc(O)c(C(=O)N2CCC3(CC2)c2ccccc2[C@@H](NC(=O)c2ccccn2)[C@@H]3OC)c1 returned DT40 TDP1 CPT 2%[9.04 µM] and TDP1 cell noCPT -27%.
For CN1CCN(c2ncnc3ccc(-c4ccc(C(=O)N(C)C)cc4)cc23)CC1 the results were DT40 TDP1 CPT 6% and TDP1 cell noCPT 3%.
For O=c1[nH]c(N/N=C/c2ccccc2Br)nnc1-c1ccccc1 the results were DT40 TDP1 CPT 15µM*, IL-1B inflam inh -8, HepG2 viability -41%, TDP1 cell noCPT 23µM*, TGFb SMAD3 inh -20% and ASM inhibitor -5%.
For N#CC(c1ccccn1)(c1ncc(C(F)(F)F)cc1Cl)N1CCOCC1 (stereo unspecified) the results were DT40 TDP1 CPT -7%, IL-1B inflam inh -4, HepG2 viability -5%, TDP1 cell noCPT -10%, TGFb SMAD3 inh -23% and ASM inhibitor 3%.
Screening Cc1cc(NC(=O)COc2ccc(C(C)(C)C)cc2)no1 returned DT40 TDP1 CPT 4%, IL-1B inflam inh 22, HepG2 viability -55%, TDP1 cell noCPT -12%, TGFb SMAD3 inh -8% and ASM inhibitor 7%.
C=CCC(CC=C)(CNC(=O)C(=O)Nc1cc(C)ccc1OC)c1ccc(OC)c(OC)c1 was read as DT40 TDP1 CPT 8.2µM*, HepG2 viability -25%, TDP1 cell noCPT 16µM* and TGFb SMAD3 inh -25%.
`Cc1ccc2[nH]c3c(=O)n(CC(=O)N4CCN(c5ccccc5F)CC4)ncc3c2c1` gave DT40 TDP1 CPT -2%, HepG2 viability 0%, TDP1 cell noCPT 9% and TGFb SMAD3 inh 27%.
O=C(C1=C[C@@H](c2ccc(Br)cc2)C[C@@H](OCc2ccc(CO)cc2)O1)N1CCN(Cc2ccccc2)CC1 was read as DT40 TDP1 CPT inconclusive, IL-1B inflam inh inconclusive, HepG2 viability -2%, TDP1 cell noCPT 23µM*, TGFb SMAD3 inh inconclusive and ASM inhibitor -7%.
Screening Cc1cc(C)c(NC(=O)c2ccccc2CCc2ccccc2)c(C)c1 returned DT40 TDP1 CPT 18µM*, IL-1B inflam inh 13, HepG2 viability -43%, TDP1 cell noCPT inconclusive, TGFb SMAD3 inh inconclusive and ASM inhibitor 1%.
For Cn1nnnc1SCCCNCc1ccccc1OCc1ccc(F)cc1 the results were DT40 TDP1 CPT inconclusive, HepG2 viability -11%, TDP1 cell noCPT inconclusive and TGFb SMAD3 inh -6%.
Screening COc1cc(SC#N)ccc1N=Cc1c(C)[nH]n(-c2cccc3ccccc23)c1=O returned DT40 TDP1 CPT 10µM*, IL-1B inflam inh -76*, HepG2 viability -2%, TDP1 cell noCPT 10µM*, TGFb SMAD3 inh -14% and ASM inhibitor -11%.
For Cc1ccccc1CS(=O)(=O)CC(O)CN1CCCC1=O (stereo unspecified) the results were DT40 TDP1 CPT -6%, IL-1B inflam inh 3, HepG2 viability -3%, TDP1 cell noCPT 14%, TGFb SMAD3 inh -4% and ASM inhibitor 4%.
